# Experimental data published in PubChem BioAssay (Tox21).
# Several values for one entry are separate records, joined by “and”; a condition that tells them apart may be missing. Identical values can stand only once. Inconclusive results are not listed. Where a call stands in place of a potency, no number is given. More than one record can exist for a structure, and the calls need not agree. Activity calls are given as the source filed them. Calls come from the whole dose curve; as a rule, active = well fitted curve in the direction sought with a large enough effect in the repeat runs; inconclusive = weak or mixed curves; inactive = no such curve, though single readings can be large; an effect the other way counts as inactive or inconclusive.
# Key:
# [1] = qHTS assay to identify small molecule antagonists of the retinoid acid receptor (RAR) signaling pathway - cell viability counter screen (AID 1159551); note: nearly all actives have a fitted effect of over 35% in size; note: potency is the fitted concentration of half-maximal effect
# How it was run: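 Cytotoxicity counter screen: ATP content quantified by CellTiter-Glo luminescence in C3RL4 cells treated 6 hr at 37 C with compound and retinol (1 uM final). Cells plated at 1,000/well and cultured overnight before dosing.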
# [2] = qHTS assay to identify small molecule antagonists of the retinoic acid receptor (RAR) signaling pathway (AID 1159552; note: nearly all actives have a fitted effect of over 50% in size; note: potency is the fitted concentration of half-maximal effect)
# How it was run: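 Luminescence from a RARE luciferase reporter in C3RL4 cells served as read-out. Cells received compounds together with 1 uM final retinol and incubated 6 hr at 37 C before detection reagent was added for 30 min at room temperature.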
# [3] = qHTS assay to identify small molecule agonists of the retinoic acid receptor (RAR) signaling pathway (AID 1159553); note: potency is the fitted concentration of half-maximal effect
# How it was run: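 Luminescence was measured 30 min after luciferase reagent addition at room temperature. Before that, C3RL4 reporter cells (1,000 per well, plated overnight) were treated with compound for 6 hr at 37 C and 5% CO2.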
# [4] = qHTS assay to identify small molecule antagonists of the estrogen related receptor (ERR) signaling pathway - cell viability counter screen (AID 1224818);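 note: series mostly up to about 46 µM; viability measured after 17.5 h of compound exposure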
# How it was run: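 Cytotoxicity counter screen: fluorescence from CellTiter-Fluor, added after 17.5 h compound exposure at 37 C and read 30 min later. ERR cell line seeded at 2,000 cells/well, preincubated 6 h before dosing.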
# [5] = qHTS assay to identify small molecule antagonists of the estrogen related receptor signaling pathway with the pleiotropic PPARgamma coactivator (PGC) cell viability counter screen (AID 1224822; note: series mostly up to about 46 µM)
# How it was run: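 Viability counter-screen read by fluorescence intensity after 30 min with CellTiter-Fluor at 37 C; PGC/ERR reporter cells were exposed to compounds for 17.5 h at 37 C following a 6 h preincubation.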
SMILES,Potency [1],Potency [2],Potency [3],Potency [4],Potency [5]
CCOC(=O)Cc1ccccc1,inactive,inactive,–,–,–
CCCCCCCc1ccc(O)cc1,inactive,inactive,8.63 µM (active),–,–
O=C(Cl)c1ccccc1F,inactive,inactive,inactive,–,–
CNC(=O)CSP(=O)(OC)OC,inactive,inactive,inactive,–,–
c1csc(-c2ccc(-c3cccs3)s2)c1,inactive,inactive,1.72 µM (active),–,–
CN(C)c1ccc(N)cc1,–,inactive,0.596 µM (active),–,–
COCCC#N,inactive,inactive,inactive,–,–
N#Cc1c2ccccc2cc2ccccc12,inactive,inactive,–,–,–
O=P(Cl)(Cl)Cl,inactive,inactive,inactive,–,–
CCCCC/C=C\C/C=C\C/C=C\C/C=C\CCCC(=O)NCC(=O)O,inactive,inactive,inactive,–,–
Cc1cc(C2CC2)nc(Nc2ccccc2)n1,–,inactive,–,–,–
CCOP(=S)(NC(C)C)Oc1ccccc1C(=O)OC(C)C (stereo unspecified),inactive,54.5 µM (active),–,–,–
CCOP(=O)(Sc1ccccc1)Sc1ccccc1,inactive,48.6 µM (active),inactive,–,–
c1ccc(Nc2ccc(Nc3ccccc3)cc2)cc1,inactive,inactive,5.43 µM (active),–,–
Brc1ccc(Oc2ccc(Br)cc2Br)c(Br)c1,inactive,inactive,13.7 µM (active),–,–
CC(Cc1ccc(O)cc1)NCC(O)c1cc(O)cc(O)c1 (stereo unspecified),inactive,–,inactive,inactive,inactive

SMILES,Potency [1],Potency [2],Potency [3],Potency [4],Potency [5]
Oc1cccc(Cl)c1Cl,inactive,inactive,inactive,–,–
O=C(O)CCCCCCNC1c2ccccc2CCc2ccccc21,inactive,inactive,–,–,–
CCO/N=C(\CC)C1=C(O)CC(c2c(C)cc(C)cc2C)CC1=O (stereo unspecified),inactive,–,–,inactive,inactive
CSC(=O)c1c(C(F)F)nc(C(F)(F)F)c(C(=O)SC)c1CC(C)C,inactive,–,inactive,–,–
Cc1c([N+](=O)[O-])cc2c(c1[N+](=O)[O-])C(C)(C)CC2(C)C,inactive,inactive,–,–,–
c1ccc2c(c1)cc1ccc3cccc4ccc2c1c34,inactive,inactive,11.1 µM (active),–,–
CCOP(=O)(OCC)Oc1nc(Cl)c(Cl)cc1Cl,inactive,inactive,inactive,–,–
O=[N+]([O-])c1ccccc1-c1ccccc1,inactive,inactive,inactive,–,–
CCCN,inactive,inactive,inactive,–,–
Cc1cc2c3c(c1)C(c1ccccc1)=N[C@@H](NC(=O)c1ccncc1)C(=O)N3CC2,inactive,inactive,inactive,–,–
CCCCCCCCCCCCCCn1cc[n+](C)c1,54.6 µM (active) and 60.4 µM (active),13.7 µM (active) and 24.1 µM (active) and inactive,inactive,–,–
Cc1c([N+](=O)[O-])c(C)c([N+](=O)[O-])c(C(C)(C)C)c1[N+](=O)[O-],inactive,inactive,inactive,–,–
O=c1[nH]c(Cl)c(Cl)cc1Cl,inactive,inactive,inactive,–,–
CCCCON=O,inactive,inactive,inactive,–,–
O=C(NC(=O)c1ccccc1Cl)Nc1ccc(OC(F)(F)F)cc1,inactive,inactive,inactive,–,–
CCC(C)c1cccc(C(C)CC)c1O (stereo unspecified),–,–,inactive,–,–
